Assay outcomes: PubChem BioAssay, National Center for Advancing Translational Sciences (NCATS)
TDP1 cell noCPT: qHTS for Inhibitors of human tyrosyl-DNA phosphodiesterase 1 (TDP1): qHTS in cells in absence of CPT; DT40 Tdp1-/- hTDP1 cells, no CPT, ATP luminescence, 48 h; Potency, µM (highest dose often 46.2 µM), usual class: inhibitors; 15% of 420,000 active; note: nearly all actives have a fitted effect of over 55% in size
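A cellular qHTS used chicken DT40 cells lacking endogenous Tdp1 but carrying stably transfected human TDP1. Compounds were applied without camptothecin, and cell growth kinetics were judged by ATP-dependent luminescence after ≥48 hr.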
DT40 TDP1 CPT: qHTS for Inhibitors of human tyrosyl-DNA phosphodiesterase 1 (TDP1): qHTS in cells in presence of CPT; chicken DT40 Tdp1-/-;hTDP1 cells + 20 nM CPT, ATP luminescence, 48 h; Potency, µM (titrated, usually from 46.2 µM), actives largely listed as inhibitors; 12% of 420,000 active; AID 686979, 2013; note: nearly all actives have a fitted effect of over 55% in size
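Chicken DT40 Tdp1-/- cells stably complemented with human TDP1 were seeded at 400 cells/well in medium containing 20 nM camptothecin, exposed to pin-transferred compounds, and grown at 37 °C for at least 48 hr. Viability was read as ATP luminescence.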
uPA surface inh: qHTS for Inhibitors of Cell Surface uPA Generation; Potency, µM (doses to about 38.3 µM), hits mostly inhibitors; 0.31% of 330,000 active; cell surface uPA generation assay, qHTS; active = well fitted inhibition curve with a large enough effect; inconclusive = small, poorly fitted or top-dose-only effect; inactive = no such curve, though single readings can be large or run the other way; tested in mouse RAW 264.7 cells; note: nearly all actives have a fitted effect of over 55% in size
miR-21 act: qHTS Assay for Modulators of miRNAs and/orActivators of miR-21; 340,000 tested, under 10 active; HeLa miR-21 FLuc reporter, luciferase, 48 h; Potency, µM (top dose mostly 38.3 µM), usual class: activators;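 note: miR-21 action dims this reporter so a rising signal means less miR-21 action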
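Luminescence from a firefly luciferase reporter carrying a miR-21 binding site downstream, stably expressed under a CMV promoter in HeLa cells that make miR-21 endogenously, reports miRNA modulation after 48 h compound exposure up to approximately 40uM final.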
TDP1 block: qHTS Assay for Inhibitors of Tyrosyl-DNA Phosphodiesterase (TDP1) | recombinant TDP1, AlphaScreen DNA substrate cleavage | AID 485290, 2010 | Potency, µM (titrated, usually from 130 µM), usual class: inhibitors | Tyrosyl-DNA phosphodiesterase 1 (Homo sapiens), Q9NUW8 | 0.28% of 350,000 active; note: nearly all actives have a fitted effect of over 40% in size
Target sequence (Q9NUW8 whole entry, looked up): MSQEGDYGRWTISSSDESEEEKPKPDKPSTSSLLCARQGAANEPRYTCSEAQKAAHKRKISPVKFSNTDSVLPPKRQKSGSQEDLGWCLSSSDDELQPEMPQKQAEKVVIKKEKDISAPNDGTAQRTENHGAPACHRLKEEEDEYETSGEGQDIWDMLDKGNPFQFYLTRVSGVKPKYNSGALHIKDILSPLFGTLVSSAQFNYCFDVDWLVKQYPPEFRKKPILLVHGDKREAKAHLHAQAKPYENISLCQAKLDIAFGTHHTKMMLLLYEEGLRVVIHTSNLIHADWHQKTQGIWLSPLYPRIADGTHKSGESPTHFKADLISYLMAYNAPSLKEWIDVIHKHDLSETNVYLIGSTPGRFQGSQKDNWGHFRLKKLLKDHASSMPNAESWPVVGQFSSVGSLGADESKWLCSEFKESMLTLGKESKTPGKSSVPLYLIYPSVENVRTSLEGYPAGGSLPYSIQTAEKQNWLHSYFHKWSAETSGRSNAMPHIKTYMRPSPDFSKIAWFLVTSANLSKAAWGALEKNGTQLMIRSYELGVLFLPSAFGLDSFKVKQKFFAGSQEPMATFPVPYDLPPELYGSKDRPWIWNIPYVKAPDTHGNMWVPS
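E. coli-derived human Tdp1, 1 nM final. Cpd preinc 15 min RT; substrate 15 nM final, 5 min RT; AS bead mix 10 ug/ml final, 10 min RT. Signal loss = tyrosine-FITC cleavage. No-enzyme wells = max signal.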
Large screens that a line does not name were inactive. Most compounds without a hit are left out; they make up all but 16% or so of the library. Unless noted, calls come from the whole dose curve; as a rule, active = well fitted curve in the direction sought with a large enough effect; inconclusive = small, poorly fitted or top-dose-only effect, or another doubt; inactive = no such curve, though single readings can be large; an effect the other way counts as inactive or inconclusive.

N#CCCn1c(=O)n(CCC#N)c2ccccc21	none
CCCCN(CC)CCNS(=O)(=O)c1ccc2c(c1)oc(=O)n2C	none
NC(=O)[C@@H]1CCOc2c(F)cc([N+](=O)[O-])cc2C(=O)N[C@@H](CO)C(=O)NCC(=O)N1	none
Cc1nc(S/C(=C/c2ccc(OCc3ccc(C(=O)O)cc3)cc2)C(=O)O)n[nH]1	TDP1 block 13µM
O=C(/C=C/c1ccco1)OCC(=O)c1ccc(OC(F)F)cc1	uPA surface inh inconclusive (no result: miR-21 act)
Cc1cccc(C(=O)NCC(=O)NNC(=O)c2ccccc2O)c1	none (no result: miR-21 act)
N#Cc1ccccc1COC(=O)c1ccc2c(c1)OCCO2	DT40 TDP1 CPT inconclusive, TDP1 block 89µM (no result: miR-21 act)
Cc1ccc(CNC(=O)c2ccc3c(c2)N(Cc2cccc(Cl)c2)C(=O)CS3)cc1	TDP1 cell noCPT 21µM, DT40 TDP1 CPT inconclusive (no result: uPA surface inh)
COc1ccccc1C1=NNC(=Nc2cccc(S(=O)(=O)N(C)C)c2)SC1	TDP1 cell noCPT inconclusive, DT40 TDP1 CPT inconclusive, miR-21 act inconclusive
N#CCCCCn1c(-c2cncs2)nc2ccccc21	none
S=c1nccc(-c2ccc(Cl)cc2)[nH]1	TDP1 cell noCPT 21µM, DT40 TDP1 CPT inconclusive
Cc1cccc(OCC(=O)Nc2ccccc2N2CCN(C(=O)C(C)C)CC2)c1C	TDP1 cell noCPT inconclusive, DT40 TDP1 CPT 20.6µM
O=C(/C=C/c1ccco1)Nc1ccc(Oc2ccc(Cl)cc2)cc1	TDP1 cell noCPT 3.26µM, DT40 TDP1 CPT 4.11µM
COc1ccc2nc(C)cc(N3CCN(S(=O)(=O)c4ccccc4F)CC3)c2c1	TDP1 cell noCPT 3.26µM, DT40 TDP1 CPT inconclusive (no result: miR-21 act)
CC(=O)N1C(=O)C(=C2C=C(C)OC(C)=C2)c2ccccc21	TDP1 cell noCPT inconclusive, DT40 TDP1 CPT inconclusive
O=C(Cn1cc(SCc2ccccc2)c2ccccc21)N1CCCCCC1	TDP1 cell noCPT inconclusive, DT40 TDP1 CPT inconclusive (no result: uPA surface inh)
CCCCC(O)(C(NC=O)C(=O)OC)C(F)(F)F (centres undefined)	none
CS(=O)(=O)c1ccc(C(=O)OCC(=O)NC23CC4CC(CC(C4)C2)C3)cc1[N+](=O)[O-]	TDP1 cell noCPT inconclusive, DT40 TDP1 CPT inconclusive
CCOc1ccc(Oc2ccc(Cl)cc2NC(=O)CCNC(C)=O)cc1	TDP1 cell noCPT inconclusive
COc1cc(=O)n2c(c1C(=O)NC(C)c1ccco1)CCN(C(=O)c1cccc(C)c1)CC2 (centres undefined)	none (no result: uPA surface inh, miR-21 act, TDP1 block)
CCC1(c2ccc(Cl)cc2)NC(=O)N(CC(=O)NCc2ccc(F)cc2)C1=O (centres undefined)	TDP1 cell noCPT 16.4µM, DT40 TDP1 CPT inconclusive
CCC(=O)N1CCc2cc(S(=O)(=O)N3CCN(c4ccccn4)CC3)ccc21	TDP1 cell noCPT 12µM, DT40 TDP1 CPT inconclusive
O=C(NCCN1CCOCC1)c1cnn(-c2nccc(-c3cc4ccccc4o3)n2)c1C1CC1	TDP1 cell noCPT inconclusive, DT40 TDP1 CPT 18µM (no result: uPA surface inh, miR-21 act, TDP1 block)
CCOc1ccc(CCNC(=O)COC(=O)c2ccc3c(c2)OCCO3)cc1OCC	none (no result: miR-21 act, TDP1 block)
C[C@H]1CN([C@@H](C)CO)C(=O)CCCn2nncc2CO[C@@H]1CN(C)Cc1ccc2c(c1)OCO2	TDP1 cell noCPT inconclusive (no result: uPA surface inh, miR-21 act, TDP1 block)
Cc1ccccc1C(=O)NCC(c1cccnc1)N1CCc2ccccc21 (centres undefined)	TDP1 cell noCPT 18µM, DT40 TDP1 CPT inconclusive (no result: uPA surface inh)
CC1=NOC(=O)/C1=C\c1ccc(-c2ccccc2Br)o1	TDP1 cell noCPT 5.8µM, DT40 TDP1 CPT 6.5µM, uPA surface inh inconclusive, miR-21 act inconclusive
Cc1cc(C)cc(NC(=O)CSc2nc3[nH]ncc3c(=O)[nH]2)c1	TDP1 cell noCPT inconclusive, DT40 TDP1 CPT inconclusive
O=C(Nc1ccccc1)N1CC=C(c2ccccc2)CC1	none (no result: TDP1 cell noCPT, DT40 TDP1 CPT, uPA surface inh)
CN(C)c1ccc(/C=C(/NC(=O)c2ccccc2)C(=O)NCCN2CCOCC2)cc1	none
O=C1C(=C(c2ccccc2)N2CCOCC2)Cc2ccccc21	TDP1 cell noCPT 0.82µM, DT40 TDP1 CPT 1.2µM (no result: uPA surface inh, miR-21 act, TDP1 block)
CC(C)(C)c1nn(-c2ccccc2)c2[nH]c(=O)c(CNCc3ccco3)cc12	TDP1 cell noCPT 23µM, DT40 TDP1 CPT 21µM
Cc1cccc(C(=O)CC(=O)c2cc(Cl)ccc2O)c1	TDP1 cell noCPT 4.1µM, DT40 TDP1 CPT 3.3µM
Cn1c(=O)cc(SCC(=O)NCCC2=CCCCC2)c2ccc(Cl)cc21	none
Cc1nc(NCc2ccccc2)c2cc[nH]c2n1	TDP1 cell noCPT 12µM, DT40 TDP1 CPT inconclusive (no result: TDP1 block)
NC(=O)C1CCN(c2c([N+](=O)[O-])cc(C(F)(F)F)cc2[N+](=O)[O-])CC1	none
CC(=O)Nc1cccc(OCC(O)Cn2c(C)nc3ccccc32)c1 (centres undefined)	TDP1 cell noCPT 16µM, DT40 TDP1 CPT inconclusive (no result: uPA surface inh)
CCc1ccc(CN(C)C(=O)C2CCC(=O)N(CC3CCCCC3)C2)cc1 (centres undefined)	TDP1 cell noCPT inconclusive, DT40 TDP1 CPT 23µM
O=C(Nc1cccc(NC(=O)c2ccccc2Cl)c1)c1cccs1	TDP1 cell noCPT inconclusive, DT40 TDP1 CPT inconclusive
Cc1ccc(-c2csc(NC(=O)CSc3nnc4c(n3)[nH]c3ccccc34)n2)cc1	TDP1 cell noCPT 5.8µM, DT40 TDP1 CPT 13µM
COc1ccc2c(C)cc(SCC(=O)Nc3ncc(Cl)cc3Cl)nc2c1	TDP1 cell noCPT inconclusive
COc1cc(CCC(=O)Nc2nnc(C)s2)cc(OC)c1OC	TDP1 cell noCPT 2.9µM, DT40 TDP1 CPT 4.6µM
CCC(=O)NC(c1cccs1)c1ccc2cccnc2c1O (centres undefined)	TDP1 cell noCPT 4.6µM, DT40 TDP1 CPT 2.9µM, uPA surface inh inconclusive
O=c1[nH][nH]cc1C=Nc1ccc(Oc2ccccc2)cc1	none
CC(=O)Nc1ccc(/C=C/c2ccc3c([N+](=O)[O-])cccc3n2)cc1	none
C=CCn1c(SCC(=O)NCCC2=CCCCC2)nc2ccc(Cl)cc2c1=O	TDP1 cell noCPT inconclusive, DT40 TDP1 CPT 23µM
CN(Cc1ccccc1C(F)(F)F)C(=O)C1CCC(=O)N(CC2CCCCC2)C1 (centres undefined)	none (no result: uPA surface inh, miR-21 act, TDP1 block)
